We go through twelve compounds from PubChem BioAssay.

This experiment deals with Noggin (protein binding on small-molecule microarray). Nature of the experiment: small molecules binding Noggin protein – biochemical, 635/667 nm fluorescence, primary screen (AID 1095).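 Further: score merges 667 nm feature fluorescence with signal to noise over triplicate slides.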 The note with it: 635 nm fluorescence, higher = more signal.
On to `C=C(/C(=C/C[C@H](OC(C)=O)c1ccccc1OCCO)c1cc(C(=O)OC)ccc1OC)C(C)C`, for which the composite z-score was determined as 0.295.

Compound `C[N+](C)(C)CCCC[C@@H]1NC(=O)[C@H]2C[C@@H](C(=O)NCCCCCCN)[C@@H](c3ccc(O)cc3)N2C1=O` showed a composite z-score of -0.232.

For the compound `COc1ccccc1CN1C(=O)c2ccccc2[C@](Cc2ccccc2I)(C(=O)NCC(F)(F)F)[C@@H]1c1ccc(CO)cc1`, the composite z-score stood at 0.576.

In turn, `O=C(NCc1ccccc1)[C@@H]1c2ccccc2C(=O)N(Cc2ccccc2C(F)(F)F)[C@H]1c1ccc(CO)cc1` had a composite z-score of -0.483.

`COC(=O)[C@H](Cc1ccccc1)N1CC(/C=C/C2CC2)=C[C@H]1[C@H](O)Cc1ccccc1`: the composite z-score worked out at 0.961.

For `CCOC(=O)C1=CC[C@@H](c2ccc(OCc3ccccc3)c(OC)c2)N(S(=O)(=O)c2ccc(C)cc2)[C@H]1c1ccc(SC)cc1`, the composite z-score was found to be 0.257.

Compound `COc1cccc(/C=C/C=O)c1` registered a composite z-score of 0.137.

Consider `CC(=O)NCCCC[C@@H]1NC(=O)[C@H]2C[C@@H](C(=O)NCCCC[N+](C)(C)C)[C@@H](c3cccc(OCCO)c3)N2C1=O`, for which the composite z-score came out at 1.81.

In turn, `O=C1C2C=CC(C(O)c3ccccc3)N(Nc3ccccc3F)C2C(=O)N1c1ccccc1` (configuration not stated) returned a composite z-score of -0.0199.

For `CCOC(=O)C[C@H]1[C@H](OC(=O)c2ccccc2-c2ccccc2)[C@@H](NC(=O)c2ccc(-c3ccccc3)cc2)c2cc(OCCCO)ccc2N1C(=O)c1ccc2ccccc2n1`, the composite z-score came out at 0.427.

As for `CO[C@]12C=C(Br)[C@@H](C[C@@H]1c1cccc(C)c1)[C@@]1(CO1)C2=O`, the composite z-score is 0.569.

Compound `[N-]=[N+]=Nc1ccccc1[C@@H]1OC(c2ccc(OCCCO)cc2)=N[C@]1(Cc1ccccc1)C(=O)NCC(O)CO` (some centres not stated) gave a composite z-score of 0.244.
